PubChem BioAssay (EPA / NIEHS)
The source made the active and inactive calls. The calls were made as follows: active = hit-call score of the fitted dose curve at least 0.9, where 1 is the maximum; inactive = score below 0.9.

Tests used:
Conditions in all cases: mRNA level, 48 h; actives raise or lower the signal
[1] = read-out: CFLAR gene, CFLAR (gene 8837); test: LTEA_HepaRG_CFLAR: Life Technologies and Expression Analysis (LTEA) Assay for CFLAR gene using HepaRG (AID 2283455)
In short: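 Transcript level by qRT-PCR (normalized to ACTB, GAPDH and POLR2A) after 48 h chemical exposure of HepaRG cells, top concentration 100 uM with half-log steps, 0.5% DMSO vehicle, duplicates; fitted bidirectionally against DMSO baseline.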

[2] = read-out: Forkhead box O1 (FOXO1), FOXO1 (gene 2308); test: LTEA_HepaRG_FOXO1: Life Technologies and Expression Analysis (LTEA) Assay for Forkhead box O1 (FOXO1) using HepaRG (AID 2283456)
In short: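 FOXO1 transcript quantified by qRT-PCR after 48 h chemical exposure (top 100 uM, half-log steps, 0.5% DMSO) of HepaRG cells, housekeeping-normalized (ACTB/GAPDH/POLR2A). Changes fitted in both directions relative to vehicle.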

[3] = read-out: growth arrest and DNA damage 45 (GADD45A), GADD45A (gene 1647); test: LTEA_HepaRG_GADD45A: Life Technologies and Expression Analysis (LTEA) Assay for growth arrest and DNA damage 45 (GADD45A) using HepaRG (AID 2283458)
In short: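 Eight-point concentration-response in HepaRG cells: 48 h chemical exposure, 0.5% DMSO vehicle, top dose 100 uM. Normalized qRT-PCR mRNA readout with bidirectional fitting relative to DMSO.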

[4] = read-out: Forkhead box O3 (FOXO3), FOXO3 (gene 2309); test: LTEA_HepaRG_FOXO3: Life Technologies and Expression Analysis (LTEA) Assay for Forkhead box O3 (FOXO3) using HepaRG (AID 2283459)
In short: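 FOXO3 transcript measured by qRT-PCR (normalized to ACTB, GAPDH, POLR2A) after 48 h exposure of HepaRG cells in serum-free induction medium. Duplicates, eight half-log concentrations up to 100 uM, 0.5% DMSO; gain or loss fitted against DMSO.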

[5] = read-out: ABC Transporter (ABCB1), ABCB1 (gene 5243); test: LTEA_HepaRG_ABCB1: Life Technologies and Expression Analysis (LTEA) Assay for ABC Transporter (ABCB1) using HepaRG (AID 2283460)
In short: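 ABCB1 transcript level measured by TaqMan qRT-PCR against three housekeeping genes after 48 h chemical exposure of differentiated HepaRG cells. Top concentration 100 uM, half-log steps, eight points, 0.5% DMSO vehicle; bidirectional fit relative to DMSO.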

[6] = read-out: growth arrest and DNA damage 45 (GADD45B), GADD45B (gene 4616); test: LTEA_HepaRG_GADD45B: Life Technologies and Expression Analysis (LTEA) Assay for growth arrest and DNA damage 45 (GADD45B) using HepaRG (AID 2283461)
In short: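 Differentiated human HepaRG cells in serum-free induction medium exposed 48 h in duplicate to eight concentrations, top 100 uM, half-log steps, 0.5% DMSO. GADD45B mRNA by TaqMan qRT-PCR, normalized to ACTB, GAPDH, POLR2A; bidirectional fit versus DMSO.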

[7] = read-out: ABC Transporter (ABCC3), ABCC3 (gene 8714); test: LTEA_HepaRG_ABCC3: Life Technologies and Expression Analysis (LTEA) Assay for ABC Transporter (ABCC3) using HepaRG (AID 2283462)
In short: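 Differentiated human HepaRG cells exposed 48 h in serum-free induction medium, 0.5% DMSO vehicle, 8-point half-log series to 100 uM in duplicate. ABCC3 mRNA by qRT-PCR, normalised to ACTB, GAPDH, POLR2A; bidirectional fit vs DMSO.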

[8] = read-out: ABC Transporter (ABCB11), ABCB11 (gene 8647); test: LTEA_HepaRG_ABCB11: Life Technologies and Expression Analysis (LTEA) Assay for ABC Transporter (ABCB11) using HepaRG (AID 2283463)
In short: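 ABCB11 transcript levels quantified by TaqMan qRT-PCR against three housekeeping genes after 48 h chemical exposure of HepaRG cultures. Concentrations up to 100 uM in half-log steps, 0.5% DMSO vehicle; both induction and suppression scored.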

[9] = read-out: ABC Transporter (ABCC2), ABCC2 (gene 1244); test: LTEA_HepaRG_ABCC2: Life Technologies and Expression Analysis (LTEA) Assay for ABC Transporter (ABCC2) using HepaRG (AID 2283464)
In short: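 Differentiated HepaRG cells in serum-free induction medium exposed 48 h to eight half-log concentrations up to 100 uM, 0.5% DMSO, in duplicate. ABCC2 mRNA measured by qRT-PCR (TaqMan, Fluidigm), normalized to ACTB, GAPDH and POLR2A. Fitted in both directions against DMSO.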

[10] = read-out: Broad substrate specificity ATP-binding cassette transporter ABCG2 (Homo sapiens) (UniProt Q9UNQ0); test: LTEA_HepaRG_ABCG2: Life Technologies and Expression Analysis (LTEA) Assay for ABC Transporter (ABCG2) using HepaRG (AID 2283465)
In short: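 ABCG2 transcript was quantified by TaqMan qRT-PCR against three housekeeping genes in HepaRG cells. Cells were treated in duplicate for 48 h across an 8-point half-log series up to 100 uM, with 0.5% DMSO vehicle. Gain or loss versus DMSO was fit.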

[11] = read-out: ATP-citrate lyase (ACLY), ACLY (gene 47); test: LTEA_HepaRG_ACLY: Life Technologies and Expression Analysis (LTEA) Assay for ATP-citrate lyase (ACLY) using HepaRG (AID 2283466)
In short: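 ACLY mRNA quantified by qRT-PCR on Fluidigm arrays against three housekeeping genes, after 48 h chemical treatment of HepaRG cells (top concentration 100 uM, half-log steps, 0.5% DMSO vehicle). Up- or down-regulation fitted relative to DMSO.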

[12] = read-out: Peroxisomal acyl-coenzyme A oxidase 1 (ACOX1) gene, ACOX1 (gene 51); test: LTEA_HepaRG_ACOX1: Life Technologies and Expression Analysis (LTEA) Assay for Peroxisomal acyl-coenzyme A oxidase 1 (ACOX1) gene using HepaRG (AID 2283467)
In short: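 ACOX1 transcript levels were quantified by TaqMan qRT-PCR against three housekeeping genes after 48 h chemical exposure of differentiated human HepaRG cells. Exposure used eight half-log steps topping at 100 uM, 0.5% DMSO vehicle, in duplicate. Bidirectional curve fits were made relative to DMSO.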

[13] = read-out: Alkaline Phosphatase, Placental (ALPP) gene, ALPP (gene 250); test: LTEA_HepaRG_ALPP: Life Technologies and Expression Analysis (LTEA) Assay for Alkaline Phosphatase, Placental (ALPP) gene using HepaRG (AID 2283468)
In short: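 HepaRG cells plated 48 h, then exposed in duplicate for 48 h in serum-free induction medium to 8-point half-log series from 100 uM in 0.5% DMSO. ALPP mRNA by TaqMan qRT-PCR, normalized to ACTB/GAPDH/POLR2A; bidirectional fit versus DMSO.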

[14] = read-out: Bcl-2 (BAD) gene, BAD (gene 572); test: LTEA_HepaRG_BAD: Life Technologies and Expression Analysis (LTEA) Assay for Bcl-2 (BAD) gene using HepaRG (AID 2283469)
In short: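 Read-out: qRT-PCR of BAD mRNA, normalized to three housekeeping genes. Human HepaRG cultures got 48 h chemical exposure in 0.5% DMSO, duplicate eight-point half-log series topping at 100 uM. Gain or loss of signal fitted versus DMSO vehicle.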

[15] = read-out: Bcl-2 (BAX) gene, BAX (gene 581); test: LTEA_HepaRG_BAX: Life Technologies and Expression Analysis (LTEA) Assay for Bcl-2 (BAX) gene using HepaRG (AID 2283470)
In short: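 Human HepaRG cells treated in duplicate for 48 h across eight concentrations (max 100 uM, 0.5% DMSO); BAX expression measured by qRT-PCR.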

[16] = read-out: adenosine kinase (ADK) gene, ADK (gene 132); test: LTEA_HepaRG_ADK: Life Technologies and Expression Analysis (LTEA) Assay for adenosine kinase (ADK) gene using HepaRG (AID 2283471)
In short: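 HepaRG (human liver), 48 h chemical exposure, 8-pt half-log series, top 100 uM, 0.5% DMSO vehicle. Readout: ADK mRNA by qRT-PCR vs housekeeping genes; bidirectional curve fit relative to DMSO baseline.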

[17] = read-out: Alpha-fetoprotein (AFP) gene, AFP (gene 174); test: LTEA_HepaRG_AFP: Life Technologies and Expression Analysis (LTEA) Assay for Alpha-fetoprotein (AFP) gene using HepaRG (AID 2283472)
In short: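 Measures AFP mRNA change in HepaRG after 48 h chemical exposure (8 half-log concentrations, highest 100 uM, 0.5% DMSO). Fold change relative to DMSO, fitted in both directions.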

BCL2L11 (gene 10018) = test: LTEA_HepaRG_BCL2L11: Life Technologies and Expression Analysis (LTEA) Assay for Bcl-2 (BCL2L11) gene using HepaRG (AID 2283473)
In short: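 Differentiated human HepaRG cells were exposed 48 h in serum-free induction medium to eight half-log concentrations up to 100 uM in 0.5% DMSO, in duplicate. BCL2L11 mRNA was quantified by TaqMan qRT-PCR, normalized to ACTB, GAPDH and POLR2A; induction or repression fitted versus DMSO.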

Measured: outcome

Chain of Broad substrate specificity ATP-binding cassette transporter ABCG2 (Homo sapiens) (Q9UNQ0 whole entry, looked up): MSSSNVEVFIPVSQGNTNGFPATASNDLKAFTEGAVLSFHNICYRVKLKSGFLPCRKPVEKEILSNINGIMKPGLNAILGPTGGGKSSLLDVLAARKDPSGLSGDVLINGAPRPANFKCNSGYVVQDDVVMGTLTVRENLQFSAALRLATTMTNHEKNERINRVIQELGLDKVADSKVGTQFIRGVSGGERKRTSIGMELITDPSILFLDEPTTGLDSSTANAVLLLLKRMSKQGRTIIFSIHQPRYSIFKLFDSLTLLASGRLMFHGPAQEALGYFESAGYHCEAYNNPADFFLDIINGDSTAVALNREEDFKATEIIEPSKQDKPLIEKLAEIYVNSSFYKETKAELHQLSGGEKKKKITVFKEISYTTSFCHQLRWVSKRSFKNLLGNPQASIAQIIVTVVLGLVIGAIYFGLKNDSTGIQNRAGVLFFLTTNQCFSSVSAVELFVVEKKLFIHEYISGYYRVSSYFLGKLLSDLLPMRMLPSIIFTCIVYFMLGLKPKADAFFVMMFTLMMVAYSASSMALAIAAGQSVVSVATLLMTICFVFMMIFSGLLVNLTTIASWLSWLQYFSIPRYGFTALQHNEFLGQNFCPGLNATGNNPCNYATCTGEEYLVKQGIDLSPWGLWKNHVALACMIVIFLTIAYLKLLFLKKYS

c1cc[n+]2c(c1)-c1cccc[n+]1CC2
inactive: [1] | [2] | [3] | [4] | [5] | [6] | [7] | [8] | [9] | [10] | [11] | [12] | [13] | [14] | [15] | [16] | [17] | BCL2L11 (gene 10018)
